# Screens as filed in PubChem.
# TRb-SRC2 inh: TRbeta-SRC2 interaction inhibition; TRbeta-SRC2 peptide binding, fluorescence polarization; receptor liganded with 1 µM T3; Potency, µM (doses to about 106 µM), for the others: at the top dose activity change, negative = inhibition, usual class: inhibitors; actives 0.065% (n = 280,000); AID 1469;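 also: plate controls were bound peptide for no effect and peptide without receptor for full effect; nearly all actives have a fitted effect of over 50% in size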
# Target sequence (P10828 whole entry, looked up): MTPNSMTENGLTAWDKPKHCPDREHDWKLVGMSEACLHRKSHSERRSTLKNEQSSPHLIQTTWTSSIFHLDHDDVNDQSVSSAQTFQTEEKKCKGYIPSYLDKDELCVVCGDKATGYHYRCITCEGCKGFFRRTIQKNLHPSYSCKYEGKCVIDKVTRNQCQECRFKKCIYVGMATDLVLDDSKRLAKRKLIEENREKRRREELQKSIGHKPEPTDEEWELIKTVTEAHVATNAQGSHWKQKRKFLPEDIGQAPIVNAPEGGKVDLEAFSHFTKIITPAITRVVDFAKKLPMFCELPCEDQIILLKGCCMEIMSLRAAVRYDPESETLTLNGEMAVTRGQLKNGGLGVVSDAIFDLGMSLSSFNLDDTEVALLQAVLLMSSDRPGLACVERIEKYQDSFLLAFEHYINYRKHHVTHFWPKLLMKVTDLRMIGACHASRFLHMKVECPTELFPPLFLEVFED
#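 Polarization signal, normalized between peptide-alone and full complex controls, measured compound effects on T3-liganded human TRb LBD (0.6 uM) binding 20 nM Texas Red SRC2 peptide after 5 hr.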
# Tau fluor cs: counter-screen for tau fibril formation inhibitors. tau K18 P301L Alexa594 fluorescence, heparin fibrillization. Potency, µM (top dose mostly 57.7 µM), without a hit: at the top dose activity change, negative = decrease. actives 0.93% (n = 280,000). AID 1463; also: nearly all actives have a fitted effect of over 55% in size
#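 Human tau K18 P301L (15 uM unlabeled, 0.24 uM Alexa 594-labeled) in 100 mM sodium acetate pH 7 with 20 uM heparin, 6 hr at 37 C. ThT 30 uM added, 1 hr ambient; Alexa 594 FP and total fluorescence read at 555/632 nm.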
# Tau fibril FP: tau fibrillization inhibition (FP) | P10636 | K18 P301L tau heparin fibrillization, Alexa594 FP, 6 h | Potency, µM (doses to about 57.7 µM), for the others: at the highest dose activity, negative = inhibition, actives largely listed as inhibitors | actives 0.39% (n = 280,000) | AID 1468; also: nearly all actives have a fitted effect of over 55% in size
# Target sequence (P10636 561-689 P618L limits assumed): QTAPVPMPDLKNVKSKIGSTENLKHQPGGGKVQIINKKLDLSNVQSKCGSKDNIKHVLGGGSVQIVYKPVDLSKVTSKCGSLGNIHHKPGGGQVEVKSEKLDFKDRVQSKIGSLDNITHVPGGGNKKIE
#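 Compound effects on tau fibrillization are measured by Alexa 594 fluorescence polarization (ex 555, em 632 nm). K18 P301L tau is used at 15 uM with 0.24 uM labeled tracer, and 20 uM heparin induces aggregation over 6 hr at 37 C.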
# Tau ThT inhib: tau fibrillization inhibition (ThT binding). P10636. recombinant tau K18 P301L, heparin-induced fibrillization, ThT fluorescence. Potency, µM (highest dose often 57.4 µM), for inactives: at the top dose activity, negative = inhibition, most hits filed as inhibitors. actives 2.1% (n = 270,000). AID 1460; also: nearly all actives have a fitted effect of over 55% in size
#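 Using a mix of unlabeled (15 uM) and Alexa 594-labeled (0.24 uM) tau K18 P301L, heparin-triggered fibrillization over 6 hr at 37 C was scored by ThT fluorescence.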
# TexasRed fluor: counter-screen for TRb-SRC2 inhibitors: fluorescence interference; TRb/SRC2 Texas Red total fluorescence interference; Potency, µM (series often up to 106 µM), inactives show top-dose fluorescence change, negative = quenching; actives 0.29% (n = 280,000); AID 1479; active = well fitted curve in either direction with a large enough effect; inconclusive = small, poorly fitted or top-dose-only effect
#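 Flags fluorescent or light-absorbing compounds by total fluorescence, S + 2P, at 555 nm excitation and 632 nm emission. Mixture: 20 nM Texas Red SRC2 peptide, 0.6 uM human TRb LBD, 1 uM T3, 5% DMSO; compound exposure 5 h at ambient temperature.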
# Numbers without * were called inactive; ? = inconclusive; . = no result given; [ ] = dose if it differs, or a comment. In the library only some 3% were active in any assay of this set; here they are far more common. Unless noted, calls follow the shape of the dose curve; as a rule, active = well fitted curve in the direction sought with a large enough effect; inconclusive = small, poorly fitted or top-dose-only effect, or another doubt; inactive = no such curve, though single readings can be large; an effect the other way counts as inactive or inconclusive. Unless noted, % is scaled to controls: 0 for no effect and ±100 for the full control effect; potency is read from the fitted curve at half-maximal effect.
SMILES,TRb-SRC2 inh,Tau fluor cs,Tau fibril FP,Tau ThT inhib,TexasRed fluor
CC/C(=C/c1sc2ccc(C)cc2[n+]1CCCS(=O)(=O)[O-])SC,?,5.6%,2.4%,-8.1%,44.7µM*[fluorescent]
CSc1nnc(-c2ccco2)c(-c2ccco2)n1,-0.2%,?,?,12.6µM*,-12.2%
COc1cc(C2N(c3ccccc3)CCN2c2ccccc2)ccc1OC(C)=O,-2.8%,-2.1%,1.9%,-5.9%,-3.1%
CC(C)C1Nc2c(O)cc(Cl)c([N+](=O)[O-])c2C2C=CCC21 (stereo not given),?,?,1.8%,11.2µM*,14.3%
CN1CCc2nc(SCC(=O)Nc3cccc(F)c3)c(C#N)c(-c3cccs3)c2C1,-2.5%,15.8µM*[quencher],-12.7%,14.1µM*,-4.3%
CCOC(=O)c1cc(NC(=O)Nc2ccccc2Cl)c(C)nc1C,-7.7%,-22.1%,?,7.9%,-3.4%
CCN(CC)c1ccc(NC(=O)C2CCCN(S(=O)(=O)c3ccc4c(c3)oc(=O)n4C)C2)c(C)c1 (stereo not given),1.3%,?,6.9%,-13.6%,-2.6%
COc1ccc(NS(=O)(=O)c2ccc3oc(Nc4ccc5c(c4)OCCO5)nc3c2)cc1,-2.3%,12.6µM*[quencher],?,?,-4.1%
Cc1ccc(N2C(=O)c3cccc4cccc(c34)C2=O)cc1,6.4%,-12.6%,3.5%,-4.7%,-1.1%
Cc1[nH]c2ccccc2c1C(c1ccccc1)c1ccc(Cl)s1 (stereo not given),5.3%,7.08µM*[quencher],?,?,-1.8%
CCOc1ccc(CCNC(c2nnc(-c3ccccc3)o2)c2ccccc2Cl)cc1OCC (stereo not given),1.7%,-11.1%,4.6%,-15.3%,1.3%
COc1ccccc1C1CCN(c2ccc([N+](=O)[O-])c(OC)c2)CC1,-2.1%,?,-10.0%,8.91µM*,-3.0%
COc1ccc2c(c1)O[C@H](c1cccc(C(F)(F)F)c1)[C@@H](O)C2=O,-0.2%[11.2 µM],-6.8%[11.6 µM],-7.0%[11.6 µM],-6.6%[11.5 µM],1.9%[11.2 µM]
O=C(CCc1ccccc1)NC(NC(=S)Nc1cccc(Cl)c1)C(Cl)(Cl)Cl (stereo not given),-24.6%,-0.2%,14.1µM*,9.6%,0.0%
O=S(=O)(Cc1ccc(Cl)cc1)N1CCN(Cc2ccccc2)CC1,3.9%,2.3%,3.6%,0.3%,0.8%
CCc1ncc(/C=C2\C(=O)Nc3ccccc32)[nH]1,-2.9%,-7.1%,-6.0%,12.6µM*,-4.0%
O=C(Nc1nc(=O)n(C(=O)C2CC2)s1)c1ccccc1,-2.8%,-19.2%,?,11.2µM*,-0.4%
CCn1nnc2cc(C(=O)Nc3cccc(Cl)c3C)ccc21,0.9%,-2.9%,3.3%,?,-0.8%
CCCCOC(=O)c1ccc(NC(=O)/C=C/c2cccs2)cc1,-3.5%,?,14.1µM*,13.8%,2.2%
C(=N\Nc1ccc2ccccc2n1)/c1ccc2c(c1)OCCO2,2.3%,?,3.8%,?,-3.0%
COc1cc(/C=C2\C(=O)N(c3ccc(NC(C)=O)cc3)N=C2c2ccccc2)ccc1O,-15.0%,?,5.0%,?,-1.8%
COc1ccc(-c2ccc(C(=S)N3CCN(C(C)=O)CC3)o2)cc1,-4.0%,-27.8%,?,28.2µM*,1.0%
COc1ccc2c(c1)CCc1cc(C(=O)N3CCN(c4ccc(N5CCOCC5)nn4)CC3)sc1-2,-5.2%,-23.7%,?,8.91µM*,-4.1%
O=C(N/N=C/c1ccc([N+](=O)[O-])o1)c1cc2ccccc2o1,-2.3%,-23.5%,4.2%,.,-1.2%
CCOC(=O)CNC(=O)O[C@H]1C(=O)c2ccc(OC)cc2O[C@@H]1c1ccc2c(c1)OCO2,-3.4%,-29.1%,?,-18.6%,-1.6%
SMILES,TRb-SRC2 inh,Tau fluor cs,Tau fibril FP,Tau ThT inhib,TexasRed fluor
O=C(/C(=C\c1ccccc1)c1nc2ccccc2[nH]1)c1ccc(Cl)cc1,-1.0%,-23.7%,?,22.4µM*,0.9%
O=Cc1ccccc1C=O,?,.,.,.,39.8µM*[quencher]
CCOc1ccc(/C=C/c2nc(C#N)c(NCCc3ccccc3)o2)cc1,3.0%,-26.9%,4.0%,?,-0.3%
N#CCCN1CCCc2cc(N=Nc3ccc(C(F)(F)F)cc3)ccc21,3.4%,8.91µM*[quencher],?,3.55µM*,-2.6%
CCOC(=O)c1ccc(NC(=O)c2ccc(=O)n(Cc3cccc(C)c3)c2)cc1,-4.1%,?,?,-11.2%,3.4%
Cc1ccc(C(=O)ONc2ccc(N=NC(=O)c3ccccc3O)cc2)cc1,-7.1%,?,-3.3%,2.24µM*,-3.8%
COc1cccc(NC(=O)C2CCCN2S(=O)(=O)c2ccc3nc(-c4ccccc4)[nH]c3c2)c1 (stereo not given),0.2%,-11.1%,-15.4%,-10.6%,-6.6%
Brc1ccc(CSc2nnc(Cc3c[nH]c4ccccc34)o2)cc1,-2.6%,14.1µM*[quencher],-6.2%,?,0.4%
Cc1[nH]n(-c2ccccc2)c(=O)c1N=Nc1ccccc1O,-2.2%,?,?,?,-0.2%
C(=Nc1ccc(Nc2ccccc2)cc1)c1ccc2ccccc2c1,6.6%,8.91µM*[quencher],?,7.94µM*,?
COC(=O)/C(=C1/Oc2cc(C)oc(=O)c2S1)C(F)(F)F,-2.0%,-21.5%,?,8.91µM*,-9.0%
Oc1[nH]c2ccc(Br)cc2c1N=NC(=S)Nc1ccc(F)cc1,3.7%,6.7%[0.0958 µM],-2.6%[0.0958 µM],.,-1.8%
Cc1ccc(NCC(=O)N/N=C/c2cc3ccccc3nc2Cl)cc1,?,?,1.8%,17.8µM*,-4.4%
COc1ccc(O)c(C2(O)C(=O)c3ccccc3C2=O)c1,-5.4%,-2.0%,2.9%,-0.7%,-0.5%
Cc1[nH][nH]c(=O)c1C(c1ccc(-c2cccc(C(=O)O)c2)o1)c1c(C)[nH][nH]c1=O,-22.4%,-25.7%,?,14.1µM*,-3.9%
O=C(CCc1ccccc1)NC(NC(=S)Nc1ccc(Br)cc1)C(Cl)(Cl)Cl (stereo not given),1.6%,-25.7%,?,5.2%,0.3%
CC[n+]1c(/C=C/c2c[nH]c3ccccc23)ccc2cc(C)ccc21,3.8%,1.26µM*[fluorescent],?,2µM*,0.1%
COc1cn(CC(=O)Nc2ccccc2)c(CN2CCCCC2)cc1=O,2.5%,-11.8%,-0.7%,-8.2%,1.9%
Cc1ccc(Nc2nc(N)c([N+](=O)[O-])c(NCc3ccccc3)n2)cc1,3.5%,?,?,?,-2.4%
CC(C)CN(CCCNC(=O)Cn1ncc2c3ccccc3n(C)c2c1=O)CC(C)C,-4.7%,6.4%,1.9%,15.0%,-2.2%
COc1cc2c(C#N)c(N3CCCC3)nc(N)c2c(N)n1,9.7%,?,10.7%,?,1.3%
Cc1ccc(C)c(Cn2c(SCC(=O)N(C)Cc3ccccc3)nc3ccccc32)c1,-0.1%,12.0%,12.7%,-6.3%,-2.6%
CC(C)c1ccc(C2CC(=O)N3CN(C)CSC3=C2C#N)cc1 (stereo not given),1.1%,-20.5%,-16.8%,28.2µM*,0.1%
